From PubChem
The list is not random: actives were taken first. Their share in the collection is about 22%.
Measles CPE – compounds protecting cells from measles virus cytopathic effect, primary screen, measles RdRp inhibitor project, single point, MLSMR library, absorbance. AID 841, 2007. 1.5% of 140,000 active. Measles virus-infected cells, CPE protection. protection (pct of control), % at 4 µM; in the data active = protection mostly above about 24%, no sharp cut-off; inactive = mostly below about 26%
CYP2C9 inh – blockers of cytochrome P450 2C9 activity – biochemical, luminescence, ADME assay, primary screen | 20% of 96,000 active | P11712 | CYP2C9 Supersomes, luciferin-H conversion | inhibition, % at 5 µM | AID 777, 2007;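 active = blocking of liver enzyme CYP2C9 beyond about 50% at 5 µM, limit read from the data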
CYP2C19 inhib – blockers of cytochrome P450 2C19 activity – biochemical, luminescence, ADME assay, primary screen; P33261; CYP2C19 Supersomes, luciferin-H EGE luminescence, 30 min; inhibition, % at 5 µM; 21% of 96,000 active;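 active = CYP2C19 inhibition above a set limit at 5 µM in the primary screen, cut at about 50% in these data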
Target sequence (P33261 whole entry, looked up): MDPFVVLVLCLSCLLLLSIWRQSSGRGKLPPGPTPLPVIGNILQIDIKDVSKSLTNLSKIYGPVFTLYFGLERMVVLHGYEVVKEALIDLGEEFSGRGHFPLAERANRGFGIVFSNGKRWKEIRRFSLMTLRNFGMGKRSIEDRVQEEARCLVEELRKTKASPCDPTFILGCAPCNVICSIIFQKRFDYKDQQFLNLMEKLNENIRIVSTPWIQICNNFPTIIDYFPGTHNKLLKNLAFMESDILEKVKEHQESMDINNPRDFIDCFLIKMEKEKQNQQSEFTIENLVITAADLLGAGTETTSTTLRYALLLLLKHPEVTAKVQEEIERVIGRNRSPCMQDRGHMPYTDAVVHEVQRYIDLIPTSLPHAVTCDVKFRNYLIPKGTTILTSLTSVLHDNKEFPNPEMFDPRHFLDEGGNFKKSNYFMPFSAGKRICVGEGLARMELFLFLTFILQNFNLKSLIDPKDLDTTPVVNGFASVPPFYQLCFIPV
CYP2C9 act – human CYP2C9 activators, primary screen, biochemical, luminescence. activation factor at 5 µM. 1.4% of 96,000 active. Cytochrome P450 2C9 (Homo sapiens), P11712. recombinant CYP2C9, luciferin-H conversion; hits give high values; factor 1 = untreated enzyme, 0 = blocked;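 active = activation factor of 2 or more for CYP2C9 at a 5 µM dose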
CYP2C19 act – human CYP2C19 activators, primary screen, biochemical, luminescence. 96,000 tested, under 10 active. activation factor at 5 µM. AID 1025, 2008. recombinant CYP2C19, luciferin-H EGE luminescence; hits give high values; 0 = fully inhibited enzyme, 1 = untreated enzyme;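 active = activation factor of at least 2 at 5 µM in the primary screen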
Hits are given with their value; n = inactive; x = not tested or not shown.

SMILES	Measles CPE	CYP2C9 inh	CYP2C19 inhib	CYP2C9 act	CYP2C19 act
COc1cc(Cl)cc(NC(=O)CCN2CCN(C)CC2)c1	n	n	n	n	n
O=C(Nc1ccccc1Cl)N1CCN(c2ncccn2)CC1	n	n	85	n	n
Cc1nc(NC(=O)CCCC(=O)Nc2nc(C)c(C)s2)sc1C	n	80.8	n	n	n
Cc1c(C(=O)NCc2cccnc2)oc2c1C(=O)CC(C)(C)C2	n	56.4	80.3	n	n
O=C(N/N=C\c1cn(-c2ccccc2)nc1-c1ccccc1)c1ccc2c(c1)OCO2	n	65	54	n	n
C=CCn1c(SCc2ccc(OC)cc2)nnc1-c1cccnc1	n	n	77.3	n	n
COc1cc(Br)c(CC(=O)O)cc1OC	n	n	n	n	n
COc1ccccc1NC(=O)CCc1nc(-c2cccs2)no1	n	n	85	n	n
NC(=S)Cc1nc2n(n1)Cc1ccccc1-2	50	n	n	n	n
O=C(c1cc(=O)[nH]c2ccccc12)N1CCN(S(=O)(=O)c2ccc3ccccc3c2)CC1	n	n	n	n	n
CCOC(=O)Nc1ccc2c(c1)N(C(=O)N1CCN(C)CC1)c1ccccc1S2	n	n	73.2	n	n
CCCC(=O)NC(=S)Nc1ccccc1C(F)(F)F	n	50	55	n	n
CNc1nc(C)nc(-c2ccccc2O)n1	n	n	n	2.1	n
CC1CC(C)CN(C(=O)COC(=O)c2cc3ccccc3cc2O)C1 (stereo unspecified)	n	n	n	n	n
Cc1ccc(-c2cc(C#N)c(=O)n(Cc3c(Cl)cccc3Cl)c2)cc1	n	n	n	n	n
O=C(Nc1ccncc1)c1ccc(F)cc1	n	60.8	88.0	n	n
O=C(COc1ccc(Cl)cc1)OCC(=O)N1CCCC1	n	n	n	n	n
COC(=O)C1=C(C)OC(N)=C(C#N)C1c1cccnc1 (stereo unspecified)	n	n	n	n	n
COC(=O)C1CCN(C(=O)c2ccc(SC)cc2OC)CC1	n	n	99	n	n
CCCn1c(-c2cccnc2Cl)nc2cc(Cl)c(Cl)cc21	n	56	n	n	n
Cc1ccc(CN(CC(=O)N/N=C/c2ccco2)S(=O)(=O)c2ccc(C)cc2)cc1	n	90	100	n	n
CCCCC(=O)c1ccc(O)cc1	n	n	n	2.2	n
CCS(=O)(=O)c1ccc(O)c(NC(=O)COc2ccc(OC)cc2)c1	n	x	x	x	x
O=C(Nc1cccn(Cc2c(Cl)cccc2Cl)c1=O)c1c(Cl)cccc1Cl	n	n	n	n	n
c1ccc(Cn2nnc3c(N4CCN(Cc5ccc6c(c5)OCO6)CC4)ncnc32)cc1	n	85	84	n	n
SMILES	Measles CPE	CYP2C9 inh	CYP2C19 inhib	CYP2C9 act	CYP2C19 act
COc1c(C)cc(S(=O)(=O)N2CCCC2)c(C)c1C	n	n	96	n	n
Cc1ccccc1C(=O)N/N=C/c1ccc(Sc2ccccn2)o1	n	x	x	x	x
C=CCn1c(Oc2cc(C)ccc2C)nc2c1c(=O)n(C)c(=O)n2C	n	n	n	n	n
Cc1cccc(-c2nc(CS(=O)CC(=O)NCc3cccs3)c(C)o2)c1 (stereo unspecified)	n	60	n	n	n
O=C(CSc1nc(-c2cccs2)cc(C(F)(F)F)n1)NCc1ccccc1	n	91	60	n	n
O=C(CSc1ccc(Cl)cc1)Nc1cccc(-c2nc3ncccc3o2)c1	n	51	n	n	n
CN(c1ccc(C(=O)NC2CC2)cc1)S(=O)(=O)c1ccccc1	n	70.4	n	n	n
C/C(Cl)=C/Cn1c(NCCCn2ccnc2)nc2c1c(=O)[nH]c(=O)n2C	n	90	52	n	n
O=C(O)CNC(=O)c1ccc2c(c1)OCCO2	n	n	n	n	n
O=C(COC(=O)CC1CCCC1)Nc1cc2c(cc1Cl)C(=O)c1ccccc1C2=O	n	n	61	n	n
N#C/C(=C\c1cccc(Cl)c1)c1n[nH]c(Cn2cncn2)n1	n	52	n	n	n
Cc1ccc(C2NC(c3ccc(C)cc3)C([N+](=O)[O-])C(C)(C)C2[N+](=O)[O-])cc1 (stereo unspecified)	n	x	x	x	x
Cc1nc(NC(=O)CC(C)C)sc1-c1csc(Nc2ccc(Cl)cc2)n1	n	n	51	n	n
COc1ccccc1CNC(=O)C(C)NS(=O)(=O)c1ccccc1 (stereo unspecified)	n	n	n	n	n
O=C(c1cnccn1)N(c1ccccc1)C1(C(=O)NC2CCCCC2)CCCCC1	n	n	n	n	n
COc1ccc2c(c1)c(CC(=O)Nc1cc(C)ccc1C)c(C)n2C(=O)c1ccc(Cl)cc1	n	x	x	x	x
CS(=O)(=O)N(CC(O)CON=C1c2ccccc2-c2ccccc21)c1ccc(F)cc1 (stereo unspecified)	n	n	n	n	n
CC(=O)Nc1ccc(S(=O)(=O)N(C)CCOCc2ccccc2)cc1	n	n	55	2	n
O=C(CSc1nnnn1-c1ccc2c(c1)OCCO2)c1cccc2c1OCCO2	n	n	71	n	n
Cc1cc(C)cc(OCC(=O)OCC(=O)NCc2cccs2)c1	n	x	x	x	x
COc1ccc(OC)c(Nc2nc(-c3sc(NC(=O)c4ccccc4)nc3C)cs2)c1	n	n	n	n	n
Cc1cc(C)nc(SCC(=O)N/N=C/c2cccn2-c2ccc(O)cc2)n1	n	54.7	n	n	n
CCn1c(SCC(=O)Nc2nc(C)cs2)nnc1C(NC(=O)c1ccccc1Cl)C(C)C (stereo unspecified)	n	n	51.8	n	n
